Reference: PubChem BioAssay AID463173 (ICCB-Longwood Screening Facility, Harvard Medical School, 2010)
Out of some 52,000 compounds screened, about 4,300 (8.3%) were called active. Cut-off read from the data, not from the text of the source: active = survival mostly below about 52% (no sharp cut-off); inactive = mostly above about 56%. The sample as a whole holds a higher share of actives than the screen did.

What follows are molecules tested on DeltatarO mutant (assay: growth inhibition of S. aureus wild type versus tarO mutant, primary screen, teichoic acid synthesis inhibitors, RN4220, OD600 (AID 463173)). Conditions: OD600, 18 h, active compounds read low, screened at 18.75 µg/mL (by protocol).

SMILES	survival
COc1ccc(S(=O)(=O)c2c(O)c(C)cc(NC(=O)c3ccccc3)c2C(C)C)cc1	80% (inactive)
COc1cc(-c2cc3n(C)c(C)c(CCC(=O)NC4CCC(C)CC4)c(=O)n3n2)cc(OC)c1OC (stereo not given)	101% (inactive)
CC(C)CC(C(N)=O)N1C(=O)c2ccccc2C1=O (stereo not given)	84% (inactive)
COc1ccc(CNC(=O)CCc2c(C)nc3c(c(C)nn3-c3ccccc3)c2C)cc1	78% (inactive)
CCOc1ccc(C2C(=O)N(C3CCCCCC3)CC(=O)N2CCc2ccccc2)cc1OC (stereo not given)	88% (inactive)
Cc1ccc2nc(N3CCN(c4cccc(Cl)c4)CC3)c(-n3nc(C)cc3C)nc2c1	0% (active)
COc1ccc(NC(=O)Cn2cnc3c(oc4ccccc43)c2=O)cc1OC	79% (inactive)
CC1CCN(c2oc(-c3ccc(COc4ccccc4)o3)nc2C#N)CC1	51% (inactive)
CC1CCc2nc3ncn(Cc4ccc(Cl)cc4)c(=O)c3cc2C1 (stereo not given)	85% (inactive)
Cc1ccc2cc(C(c3nnnn3C3CCCC3)N3CCCc4ccccc43)c(=O)[nH]c2c1 (stereo not given)	97% (inactive)
CC1=C(C(=O)Nc2ccccc2Cl)C(c2cccs2)n2ncnc2N1 (stereo not given)	101% (inactive)
Cc1cc(Nc2cccc(Cl)c2)nc2ccc(NC(=O)c3cccnc3)cc12	91% (inactive)
COc1ccc(-c2noc(-c3ccc(N4CCOCC4)c([N+](=O)[O-])c3)n2)cc1	46% (inactive)
CC(C)COc1ccc(C(=O)N2CCN(CCc3ccccn3)CC2)cc1	63% (inactive)
COc1cccc(C(=O)Nc2c(C(=O)c3ccc(F)cc3)oc3ccccc23)c1	66% (inactive)
Cc1ccc(CSc2nc3ccncc3n2Cc2nc(-c3ccccc3C)oc2C)cc1	-4% (active)
CCC(Cc1ccccc1)NC(=O)c1cccc(Nc2nc3ccccc3nc2-n2nc(C)cc2C)c1 (stereo not given)	63% (inactive)
COC(=O)CSc1nc2ccccc2s1	94% (inactive)
CCCCOC(=O)c1ccc(Nc2ncnc3[nH]ncc23)cc1	55% (inactive)
Cc1cc(C)cc(NC(=O)CSc2ccc(-c3cccs3)nn2)c1	73% (inactive)
Cc1cc(C)c2oc(C(=O)Nc3sc4c(c3C(=O)NCc3ccco3)CCCC4)cc(=O)c2c1	82% (inactive)
Cn1cc(-c2nnc(-c3ccccc3)o2)c2ccccc21	94% (inactive)
CCN(CC)C(=O)C1CCN(c2nnc(C)c3c(C)n(-c4ccc(Cl)cc4)nc23)CC1	95% (inactive)

SMILES	survival
COc1ccccc1N1CCN(C(=O)Cn2ncc3c2-c2cc(C)ccc2OC3)CC1	58% (inactive)
CCOc1ccc(CNC(=O)c2cc3c(s2)-c2ccccc2OC3)cc1	71% (inactive)
CCC(=O)C1=C(c2ccccc2)N(C(=O)CC)n2c(nnc2-c2ccccc2)S1	-5% (active)
Cc1ccc(-n2nc(C(=O)N3CCN(c4cc(Cl)ccc4C)CC3)c(=O)n(C)c2=O)cc1	116% (inactive)
Cc1nc(-c2ccccc2)cc(=O)[nH]1	109% (inactive)
CCCCOc1cccc(C2c3c(-c4cc(C)ccc4O)n[nH]c3C(=O)N2CCOC)c1 (stereo not given)	10% (active)
CC(=O)Nc1ccc(S(=O)(=O)N2CCN(c3ccc(C)c(C)c3)CC2)cc1	94% (inactive)
COc1ccc2c(Sc3ccc(Cl)cc3)c(C(=O)N3CCCCC3)[nH]c2c1	40% (active)
O=C(NCc1ccccc1Cl)c1ccc(Cn2c(SCc3ccccc3)nc3cccnc32)cc1	72% (inactive)
COc1ccc(-n2c(-c3ccc(C)cc3)cc3c2CC(C)(C)CC3=O)cc1Cl	80% (inactive)
CCCCNc1sc(S(=O)(=O)CCC)nc1S(=O)(=O)c1ccc(C)cc1	86% (inactive)
Cc1ccc(NC(=O)C2CCC(CNS(=O)(=O)c3cccc4nsnc34)CC2)c(C)c1 (stereo not given)	95% (inactive)
Cc1cccc(NC(=O)Cn2cc(C(=O)C3CCCCC3)c3ccccc32)c1C	63% (inactive)
Cc1cccc(CN2CCN(CC(=O)NCc3ccc(Cl)cc3)C2=O)c1	72% (inactive)
COc1ccccc1CNC(=O)CN1C(=O)CCc2cc(S(=O)(=O)N3CCOCC3)ccc21	135% (inactive)
CCCOc1ccc(NC(=O)CC2C(=O)N(c3ccc(C)cc3)C(=O)N2C2CCCC2)cc1 (stereo not given)	67% (inactive)
Cc1ccc(CN(C(=O)COc2cccc([N+](=O)[O-])c2)c2ccccn2)cc1	39% (active)
Cc1ccc(-c2nc3ccccc3o2)cc1NC(=O)c1cccc2c(Cl)cccc12	47% (active)
O=C(Nc1ccc(Cl)c(-c2nc3ccccc3o2)c1)c1cccc2c(Cl)cccc12	84% (inactive)
COc1ccc(Nc2nc(Nc3ccc(OC)cc3OC)nc(N3CCOCC3)n2)c(OC)c1	14% (active)
CCOc1ccc(-c2c(C)nn3c(C)c(C(=O)Nc4cccc(Cl)c4C)cnc23)cc1OCC	76% (inactive)
CCCCN1CC(c2nc3ccccc3n2CCCCOc2cc(C)ccc2C)CC1=O (stereo not given)	15% (active)
